Screening results (PubChem)
The list is not random: actives were taken first. Their share in the collection is about 31%.
CYP2C9 activ = human CYP2C9 activators, primary screen, biochemical, luminescence; activation factor at 5 µM; AID 1024, 2008; Cytochrome P450 2C9 (Homo sapiens), P11712; 96,000 tested, 1.4% active; recombinant CYP2C9, luciferin-H conversion; hits give high values; factor 1 = untreated enzyme, 0 = blocked;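 active means activation factor of 2 or more for CYP2C9 at a 5 µM dose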;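 further: 0 = sulfaphenazole-blocked wells and 1 = vehicle-only wells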
Target sequence (P11712 whole entry, looked up): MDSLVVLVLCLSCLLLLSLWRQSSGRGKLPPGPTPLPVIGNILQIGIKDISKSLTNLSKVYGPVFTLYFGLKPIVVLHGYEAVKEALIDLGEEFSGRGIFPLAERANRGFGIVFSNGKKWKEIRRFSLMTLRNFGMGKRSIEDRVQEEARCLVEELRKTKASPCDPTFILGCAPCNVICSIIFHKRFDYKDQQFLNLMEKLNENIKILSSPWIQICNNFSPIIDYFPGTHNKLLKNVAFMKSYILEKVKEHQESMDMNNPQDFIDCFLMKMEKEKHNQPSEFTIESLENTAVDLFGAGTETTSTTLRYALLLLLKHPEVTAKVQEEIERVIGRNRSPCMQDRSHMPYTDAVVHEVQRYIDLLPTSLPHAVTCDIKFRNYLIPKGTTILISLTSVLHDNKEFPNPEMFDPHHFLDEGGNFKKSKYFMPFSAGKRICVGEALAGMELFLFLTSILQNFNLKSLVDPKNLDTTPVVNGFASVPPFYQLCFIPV
CYP2C19 inh = blockers of cytochrome P450 2C19 activity – biochemical, luminescence, ADME assay, primary screen; P33261; CYP2C19 Supersomes, luciferin-H EGE luminescence, 30 min; inhibition, % at 5 µM; 96,000 tested, 21% active;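 active means CYP2C19 inhibition above a set limit at 5 µM in the primary screen, cut at about 50% in these data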;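 further: plate controls were negative control wells for no effect and 2.5 mM tranylcypromine positive control for full effect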
CYP2C19 activ = human CYP2C19 activators, primary screen, biochemical, luminescence | Cytochrome P450 2C19 (Homo sapiens), P33261 | recombinant CYP2C19, luciferin-H EGE luminescence; hits give high values; 0 = fully inhibited enzyme, 1 = untreated enzyme | activation factor at 5 µM | 96,000 tested, under 10 active | AID 1025, 2008;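 active means activation factor of at least 2 at 5 µM in the primary screen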;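 further: 0 = wells with 2.5 mM tranylcypromine and 1 = vehicle-only wells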
CYP2C9 inh = blockers of cytochrome P450 2C9 activity – biochemical, luminescence, ADME assay, primary screen. P11712. CYP2C9 Supersomes, luciferin-H conversion. inhibition, % at 5 µM. 96,000 tested, 20% active;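 active means blocking of liver enzyme CYP2C9 beyond about 50% at 5 µM, limit read from the data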
PLAP activator = PLAP enzyme activators, biochemical, luminescence, HTS; Alkaline phosphatase, placental type (Homo sapiens), P05187; 96,000 tested, 1.2% active; activation fold at 20 µM; purified PLAP enzyme, luminescent substrate read-out; hits give high values; in the data active means activation fold above about 2
An asterisk follows results filed as active; . = no result given.

SMILES | CYP2C9 activ | CYP2C19 inh | CYP2C19 activ | CYP2C9 inh | PLAP activator
COc1cc(NC(=O)CCCC(=O)OCC(F)(F)C(F)F)nc(OC)n1 | 1.3 | 76* | 0.2 | -32 | 1.2
O=C(COC(=O)C12CC3CC(CC(C3)C1)C2)Nc1ncc(Cl)cc1Cl | 0.8 | 79* | 0.2 | 17 | 1
CSc1cccc(NS(=O)(=O)c2ccc3c(c2)oc(=O)n3C)c1 | 0.5 | 97* | 0 | 53* | 1.3
Clc1nc(-c2n[nH]nc2Cl)n[nH]1 | 0.9 | 7 | 0.9 | 9 | 0.9
CN(C)C(=O)CSc1nnc(CCNC(=O)OC(C)(C)C)o1 | 1.1 | 11 | 0.9 | -6 | 0.9
CC1=C(C(=O)OC(C)C)C(c2cccs2)N2C(=O)C(C)SC2=N1 (stereo not drawn) | 0.7 | 65* | 0.4 | 28 | 1
COc1ccc(C(=O)c2c(C(F)(F)F)oc3c2C(=O)c2ccccc2C3=O)cc1OC | 0.6 | 67* | 0.3 | 43 | 1.7
CCn1c(N2CCN(C(=S)NC)CC2)nc2ccccc21 | 0.7 | 66* | 0.3 | 33 | 1
CC1CCc2c(sc(NC(=O)c3ccc(-c4ccccc4[N+](=O)[O-])o3)c2C#N)C1 (stereo not drawn) | 0.1 | 11 | 0.9 | 91* | 1
Cc1nc(C(=O)Nc2cccc(Cl)c2Cl)nn1-c1cc(OC(C)C)c(Cl)cc1Cl | 0.2 | -6 | 1.1 | 82* | 1.3
CCOC(=O)COc1ccc(S(=O)(=O)N2CCc3ccccc3C2)cc1 | 1.5 | 56* | 0.4 | -49 | 1.3
CCCn1c(SCC(=O)N2CCCc3ccccc32)nnc1-c1ccccn1 | 1.1 | 79* | 0.2 | -8 | 1.2
CCCS(=O)(=O)n1nc(-c2ccc(Br)cc2)cc1N | 0.1 | 68* | 0.3 | 86* | 0.7
CNC(=O)c1ccsc1NC(=O)c1ccc(Cl)s1 | 0.3 | 77* | 0.2 | 68* | 1
COc1cc(OC)c(C2=NOC(C(=O)O)C2)cc1Cl (stereo not drawn) | 1.6 | -8 | 1.1 | -63 | 1.1
CCC(=O)N1CN(S(=O)(=O)c2ccc(C)cc2)CC1C (stereo not drawn) | 0.9 | 53* | 0.5 | 13 | 0.9
O=C(Nc1nccs1)C1C2/C=C\CCCCC21 (stereo not drawn) | 0.8 | 1 | 1 | 18 | 0.9
Cc1ccc2ccc(C(Nc3ccccn3)c3ccccc3)c(O)c2n1 (stereo not drawn) | 0.1 | 75* | 0.3 | 94* | 1.8
COc1cccc(CNC(=O)C2CCN(S(=O)(=O)c3ccc4c(c3)CCC(=O)N4)CC2)c1 | 0.8 | -6 | 1.1 | 22 | 0.9
CCn1c(CSc2nc(C)cc(C)n2)nnc1SCC(=O)Nc1nc(-c2ccccc2)cs1 | 1.3 | 4 | 1 | -32 | 1.1
CN(CCOC(=O)c1ccc2c(c1)OCCO2)Cc1ccccc1 | 0.4 | 54* | 0.5 | 62* | 1.4
CCCSC1=C(C#N)C(c2ccccc2C)CC(=O)N1 (stereo not drawn) | 0.6 | 57* | 0.4 | 39 | 1.1
O=C(O)C1C2C=CC(C2)C1C(=O)NC1CCS(=O)(=O)C1 (stereo not drawn) | 1 | 8 | 0.9 | 3 | 0.9
O=C(NO)c1ccc(C(=O)N(C2CCCCC2)C2CCCCC2)cc1 | 1.1 | -8 | 1.1 | -6 | 1.7
CCOC(=O)c1c(NC(=O)c2ccc(Cl)s2)sc(C)c1C | 0.9 | 0 | 1 | 7 | 1.1
SMILES | CYP2C9 activ | CYP2C19 inh | CYP2C19 activ | CYP2C9 inh | PLAP activator
COCc1cc(=O)[nH]c(Nc2nc3ccc(C)cc3o2)n1 | 0.5 | 21 | 0.8 | 48 | 1.8
NCC(O)COCCC12CC3CC(CC(C3)C1)C2 (stereo not drawn) | 0.7 | 88* | 0.1 | 25 | 1.2
Cc1ccc(C23CC4CC(CC(NC(=O)N5CCN(C)CC5)(C4)C2)C3)cc1 | 0.7 | 36 | 0.6 | 30 | 1.6
Cc1ccc(S(=O)(=O)N2CCSC2)cc1C | 2.3* | 7 | 0.9 | -131 | 0.8
CCn1c(=O)c(C(=O)NCc2ccc(OC)cc2)c(O)c2ccccc21 | 0.3 | 36 | 0.6 | 68* | 0.9
COc1ccc(Cl)cc1C(=O)NCCN(C)C | 1.1 | -6 | 1.1 | -5 | 1
COc1ccccc1N1CCN(C(=O)c2cc(-c3ccco3)on2)CC1 | 0.2 | 92* | 0.1 | 76* | 1.6
CN(C)c1ccc2c(c1)OC(N)=C(C#N)C2c1cccc(F)c1 (stereo not drawn) | 0.2 | 92* | 0.1 | 80* | 0.9
COc1ccc(C)cc1NC(=O)CN1CCN(S(=O)(=O)c2ccc(C(C)C)cc2)CC1 | 0.1 | 86* | 0.1 | 88* | 0.8
Cc1cc(C)c2c(N)c(-c3nc4ccccc4[nH]3)sc2n1 | 0.4 | 52* | 0.5 | 57* | 1
Nc1c(S(=O)(=O)c2cccs2)c2nc3ccccc3nc2n1Cc1cccs1 | 0.7 | 1 | 1 | 33 | 0.9
COc1ccc(C)cc1NC(=O)c1ccc(S(=O)(=O)N2CCOCC2)cc1 | 3.6* | 5 | 1 | -264 | 1.1
COCC(C)NC(C(=O)Nc1ccc(C)c(Cl)c1)c1ccccc1 (stereo not drawn) | 0.1 | 86* | 0.1 | 86* | 1.7
CCOc1cc(NC(=S)NCC2CCCO2)c(OCC)cc1NC(=O)c1cccc(C)c1 (stereo not drawn) | 0.9 | . | . | 15 | 1
COc1ccc2cc(CCNC(=O)C3CCCC3)c(=O)[nH]c2c1 | 1.1 | -6 | 1.1 | -8 | 1.1
CCCCCC(=O)N/N=C(\C)c1ccccn1 | 0.9 | 57* | 0.4 | 9 | 2.4*
CN1CC(=O)N(C)c2nc(Br)n(C)c2C1=O | 1.2 | -14 | 1.1 | -19 | 1
CCOC(=O)C1=C(C)NC(=O)NC1c1ccc(OCC(=O)Nc2ccccc2)c(OC)c1 (stereo not drawn) | 0.1 | 70* | 0.3 | 91* | 1.5
CCOC(=O)C1=C(C)N(C)C(=O)NC1c1ccc(C)s1 (stereo not drawn) | 0.9 | 31 | 0.7 | 8 | 0.7
COc1cc(OC)cc(C(=O)Nn2c(C)nc3ccccc3c2=O)c1 | 0.5 | 36 | 0.6 | 53* | 0.8
Cn1c(SCCOc2ccc(Cl)cc2)nnc1-c1ccncc1 | 0.7 | 78* | 0.2 | 31 | 1.1
CCOc1ccc(OCC)c(S(=O)(=O)N2CCCCC2C)c1 (stereo not drawn) | 0.5 | 89* | 0.1 | 53* | 1.4
Cn1c(=O)[nH]c(=O)c2c1nc(Br)n2CC(O)c1ccccc1 (stereo not drawn) | 1 | 10 | 0.9 | -1 | 1.2
O=C(CCC(=O)c1cccs1)OCC(=O)N1CCN(C(=O)c2ccco2)CC1 | 0.9 | 12 | 0.9 | 12 | 1.1
C=C1Cn2c(nnc2-c2ccc(Cl)cc2)S1 | 1.3 | 44 | 0.6 | -32 | 0.8
Cc1cccc2cc(C(c3nnnn3CC3CCCO3)N3CCOCC3)c(=O)[nH]c12 (stereo not drawn) | 1 | -4 | 1 | -4 | 1.1
